Compound activity deposited in PubChem BioAssay by National Center for Advancing Translational Sciences (NCATS).
IMPase Li cell – membrane-permeable IMPase blocker, potentiated with lithium | CHO-M1 cells, IP1 TR-FRET (IP-One), carbachol + lithium | Potency, µM (top dose mostly 59.4 µM), most hits filed as inhibitors | hit rate 0.35% among 210,000;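 note: IP1 builds up when IMPase is blocked and the TR-FRET signal falls; nearly all actives have a fitted effect of over 50% in size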
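Lithium-sensitised IP1 accumulation assay; M1-expressing CHO cells treated 30 min at 37C with compound. Competitive antibody detection by time-resolved FRET followed a 10 min room-temperature lysis step.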
IMPase cell inh – membrane-permeable compound that blocks inositol monophosphatase | 120,000 tested, under 10 active | CHO-M1 cells, IP1 accumulation, HTRF TR-FRET ratio | inhibition (IP1 accumulation), % at 46.1 µM | P97697; active = well fitted curve in the direction sought with a large enough effect in the signal ratio, not every such curve was filed as active; inconclusive = small, poorly fitted or top-dose-only effect, or a change in a side signal; inactive = no such curve, though single readings can be large or run the other way; the % refers to the signal ratio;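 note: cells stimulated with carbachol in lithium chloride buffer; higher means more IMPase inhibition seen as more IP1 and lower FRET ratio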
Target sequence (P97697 whole entry, looked up): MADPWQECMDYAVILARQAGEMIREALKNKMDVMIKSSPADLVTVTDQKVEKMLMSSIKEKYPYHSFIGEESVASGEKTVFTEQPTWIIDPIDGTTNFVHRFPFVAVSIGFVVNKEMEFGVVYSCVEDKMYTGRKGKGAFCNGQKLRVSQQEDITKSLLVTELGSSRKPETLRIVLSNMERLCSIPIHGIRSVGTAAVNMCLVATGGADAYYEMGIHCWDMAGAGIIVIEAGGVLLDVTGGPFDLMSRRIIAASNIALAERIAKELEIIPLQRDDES
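Elevated IP1 in lysates lowers TR-FRET signal (665/620 ratio and 620 channel reported). Cells were CHO-M1, given carbachol (50 uM as added) plus 50mM LiCl, pH 7.4, 30 min, 37C; compounds titrated up to 46 uM; AC50 by Hill equation.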
15-hLO-2 inh – inhibitors of human 15-lipoxygenase 2 (ALOX15B); purified 15hLO-2, xylenol orange hydroperoxide absorbance; Potency, µM (titrated, usually from 57.1 µM), actives largely listed as inhibitors; hit rate 0.56% among 110,000; AID 881; note: nearly all actives have a fitted effect of over 60% in size
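Read-out: hydroperoxide product oxidises ferrous iron, measured as xylenol orange complex via the 573-to-405 nm absorbance ratio after 30 min. Reaction: 50 nM enzyme, 15 min compound preincubation, 45 uM arachidonic acid, 90 min RT, Hepes pH 7.5 with Triton X-100.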
12-hLO inh – 12-hLO (ALOX12) enzyme inhibition; P18054; purified 12-hLO, xylenol orange hydroperoxide absorbance; Potency, µM (titrated, usually from 57.1 µM), hits mostly inhibitors; hit rate 0.12% among 150,000; AID 1452; note: nearly all actives have a fitted effect of over 55% in size
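Purified human 12hLO (150 nM), preincubated 15 min with compound, then 40 uM arachidonic acid for 30 min, room temperature, Hepes pH 7.0 with 0.01% Triton X-100. Hydroperoxide detected by ferrous iron/xylenol orange; 573/405 nm absorbance ratio gives reaction progress.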
PNC assembly inh – blocks assembly of the perinucleolar compartment; activity change (PNC), negative = inhibition, % at 10 µM; hit rate 3.1% among 140,000; PC3M PTB-GFP, PNC prevalence imaging, 16 h; hits give low values; AID 2417;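 active = readout at or below -70, meaning at least 70% loss of cells showing the perinucleolar compartment, a nuclear body marking cancer cells; inconclusive = readout between -30 and a set limit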
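PC3M cells stably expressing PTB-GFP, 750–1000 cells/well, treated 16 h at 37 °C with compound (23 nl of library stock), in duplicate. After paraformaldehyde fixation and Hoechst stain, imaged at 20x; PNC prevalence scored by image analysis.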
HPGD inh – blocks human HPGD enzyme activity; hit rate 4.3% among 150,000; purified HPGD, NADH fluorescence kinetic, PGE2 substrate; AID 894; Potency, µM, most hits filed as inhibitors; active = well fitted inhibition curve with a large enough effect, not every such curve was filed as active; inconclusive = small, poorly fitted or top-dose-only effect, or another doubt; inactive = no such curve, though single readings can be large or run the other way
Target sequence (P15428 whole entry, looked up): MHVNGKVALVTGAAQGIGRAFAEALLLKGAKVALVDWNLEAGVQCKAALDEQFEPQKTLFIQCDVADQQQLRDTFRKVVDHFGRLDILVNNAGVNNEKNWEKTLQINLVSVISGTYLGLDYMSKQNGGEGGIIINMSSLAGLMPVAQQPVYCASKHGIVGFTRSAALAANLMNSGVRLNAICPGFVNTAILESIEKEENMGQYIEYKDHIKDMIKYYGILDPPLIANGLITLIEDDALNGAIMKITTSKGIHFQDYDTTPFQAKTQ
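20 nM HPGD preincubated 15 min at room temperature with compound in 50 mM Tris-HCl pH 8, 0.01% Tween 20. Started with 1 mM NAD+ and 30 uM prostaglandin E2; NADH fluorescence (360/450 nm) read 5 times over 30-s intervals, last minus first.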
Of the large screens only hits and unclear results are named; the others gave an inactive call. A selection: hits, their analogues and other compounds. The true share with any hit is near 5.3%. Unless noted, calls come from the whole dose curve; as a rule, active = well fitted curve in the direction sought with a large enough effect; inconclusive = small, poorly fitted or top-dose-only effect, or another doubt; inactive = no such curve, though single readings can be large; an effect the other way counts as inactive or inconclusive.

COc1ccc(NC(=O)C2CCN(S(=O)(=O)c3ccc(OC)c(OC)c3)CC2)c(OC)c1	PNC assembly inh -121
CS(=O)(=O)N1CCc2cc(-c3csc(NC(=O)Cc4ccccc4)n3)ccc21	PNC assembly inh -119 (no result: 15-hLO-2 inh)
CCOC(=O)Cn1c(S(=O)(=O)Cc2ccc(F)cc2)nc(-c2ccccc2)c1-c1ccccc1	none
CCN(CC)C(=O)CSc1nc2ccc(NC(=O)CSc3nccn3C)cc2s1	IMPase cell inh inconclusive, PNC assembly inh inconclusive, HPGD inh 31.6µM (no result: 15-hLO-2 inh)
Cc1ccc(C(=O)NC(=S)NNC(=O)c2ccccc2[N+](=O)[O-])cc1	HPGD inh 40µM (no result: 15-hLO-2 inh)
O=C(Cc1ccc(Br)c2ccccc12)N/N=C/c1ccccn1	none (no result: IMPase cell inh, 15-hLO-2 inh, 12-hLO inh, PNC assembly inh, HPGD inh)
Cc1ccc(NC(=O)c2ccccc2NC(=O)CCC(=O)O)cc1	PNC assembly inh inconclusive (no result: IMPase cell inh, 15-hLO-2 inh)
O=C(N/C(=C/c1ccccc1)C(=O)N1CCCCCC1)c1ccccc1	none (no result: IMPase cell inh, 15-hLO-2 inh, 12-hLO inh, PNC assembly inh, HPGD inh)
O=c1[nH][nH]c(=S)c(=O)[nH]1	HPGD inh 4µM (no result: IMPase cell inh, PNC assembly inh)
COc1ccc(S(=O)(=O)Nc2nc3c(s2)CCCC3)cc1	none (no result: IMPase cell inh, 15-hLO-2 inh, 12-hLO inh, PNC assembly inh, HPGD inh)
CCN1CCN(C(=O)C2c3cc(OC)c(OC)cc3C(=O)N(C)C2c2ccc(SC)cc2)CC1 (configuration not stated)	PNC assembly inh -100.0 (no result: 15-hLO-2 inh)
O=C(Nc1ccccc1C(=O)O)c1ccc(NC(=O)c2ccc(Br)o2)cc1	HPGD inh 18µM
Cc1ccc(C)n1-c1ccc(NC(=O)c2ccccc2)cc1	none (no result: IMPase cell inh, 15-hLO-2 inh)
COc1ccccc1Cn1nnc2c(=O)[nH]c(C3CCN(C(=O)c4ccc(F)cc4)CC3)nc21	HPGD inh 11µM
COc1ccc(S(=O)(=O)N2CCC(C(=O)N3CCc4ccccc4C3)CC2)cc1	HPGD inh 35µM
Cc1ccc(O)c(C2=NOC(O)(C(F)(F)F)C2)c1 (configuration not stated)	HPGD inh 14µM
C#CCOC(=O)C[N+](C)(C)CC#Cc1ccccc1	none (no result: IMPase cell inh, 15-hLO-2 inh, 12-hLO inh, PNC assembly inh, HPGD inh)
COc1ccc(C(=S)N2CCOCC2)cc1OS(=O)(=O)c1ccccc1[N+](=O)[O-]	HPGD inh 32µM (no result: IMPase cell inh, 15-hLO-2 inh)
COc1cccc(OC)c1OCCCOc1ccc(C)cc1Br	HPGD inh 22µM (no result: IMPase cell inh, 15-hLO-2 inh)
C=CCNC(=O)c1ccccc1NC(=O)c1ccccc1C	PNC assembly inh -100.0 (no result: 15-hLO-2 inh)
O=C(O)CSCCOc1ccc(OCCSCC(=O)O)cc1	none (no result: IMPase cell inh, 15-hLO-2 inh)
Cc1ccc(O)c(C2=NOC(O)(C(F)(F)C(F)F)C2)c1 (configuration not stated)	PNC assembly inh inconclusive, HPGD inh 5µM
CC(C)N1CCN(Cc2ccc(-c3ccccc3Cl)o2)CC1CCO (configuration not stated)	none (no result: IMPase cell inh, 15-hLO-2 inh, 12-hLO inh, PNC assembly inh, HPGD inh)
Cc1cc(O)c(NC(=S)NC(=O)c2ccc(-c3ccc(Cl)cc3)o2)cc1C	15-hLO-2 inh 13µM, 12-hLO inh inconclusive
COc1ccc(Cl)cc1N(C(C)C(=O)NC1CCCC1)S(C)(=O)=O (configuration not stated)	none (no result: IMPase cell inh, 15-hLO-2 inh, 12-hLO inh, PNC assembly inh, HPGD inh)
O=C(O)CNC(=O)C12CC3CC(CC(Cl)(C3)C1)C2	none (no result: IMPase cell inh, 15-hLO-2 inh, 12-hLO inh, PNC assembly inh, HPGD inh)
Cc1cc(C)c(C#N)c(SCCS(=O)(=O)Cc2ccc(Cl)cc2)n1	IMPase Li cell inconclusive, PNC assembly inh inconclusive
O=c1oc2cc(O)ccc2c2oc3cc(O)ccc3c12	HPGD inh inconclusive (no result: IMPase cell inh, 15-hLO-2 inh)
COc1ccc(Cn2c(-c3ccc(OC)cc3)nc3ccccc32)cc1	PNC assembly inh -100 (no result: 15-hLO-2 inh)
Cc1ccc(NC(=O)/C=C/c2ccccc2)c(Br)c1	none (no result: IMPase Li cell, 15-hLO-2 inh, 12-hLO inh, PNC assembly inh, HPGD inh)
CNC(=O)c1ccc(Nc2nnc(-c3ccc(C)c(S(=O)(=O)NCC4CCCO4)c3)c3ccccc23)cc1 (configuration not stated)	HPGD inh 25.1µM (no result: IMPase cell inh, 15-hLO-2 inh)
O=S(=O)(NCCCCCNS(=O)(=O)c1ccccc1)c1ccccc1	PNC assembly inh -91
O=C(CCc1ccccc1)OCC(=O)c1cccc([N+](=O)[O-])c1	none (no result: IMPase cell inh, 15-hLO-2 inh, 12-hLO inh, PNC assembly inh, HPGD inh)
CN(C)CC(=O)N1c2ccccc2CCc2ccc(NC(=O)c3ccc(N)cc3)cc21	PNC assembly inh -85
Cc1c(Cl)cccc1NC(=S)N1CCC(C(N)=O)(N2CCCCC2)CC1	none (no result: IMPase cell inh, 15-hLO-2 inh)
CCC(Sc1nnnn1C)C(=O)Nc1ccc(C(C)=O)cc1 (configuration not stated)	PNC assembly inh -86.8
c1ccc(Cc2nnc(-c3ccccc3)o2)cc1	PNC assembly inh inconclusive, HPGD inh 7.9µM
COc1ccccc1C(=O)NNC(=S)NC(=O)c1sc2ccccc2c1Cl	none (no result: IMPase cell inh, 15-hLO-2 inh)
O=C(c1cnccn1)N1CCC2(CC1)CN(Cc1ccccc1)C2	none (no result: IMPase cell inh, PNC assembly inh)
